About 1,000 (0.29%) of roughly 340,000 compounds were called active. Rule as the data show it: inconclusive = inhibition above about 29% without an active follow-up result; inactive = below that. The list is a sample of the results. Results with a measured potency or affinity are listed apart.
Molecular target: Genome polyprotein (Dengue virus type 2 (strain 16681-PDK53)) (UniProt P29991)
Test: Dengue-2 NS5 methyltransferase inhibitors, primary screen, biochemical, confirmation dose response (AID 588689)
Settings: Dengue-2 NS5 methyltransferase capping enzyme assay, at 25 µM, stronger effect = higher value
[1] = measured here: pilot screen replicate inhibition

Row | Structure (SMILES) | inhibition | inhibition [1] [%]
1 | O=C(c1ccc(N2C(=O)c3ccccc3C2=O)cc1)N1CCN(S(=O)(=O)c2ccccc2F)CC1 | -0.55% (inactive) | –
2 | O=C(CCC(=O)Nc1cccc(Cl)c1)N/N=C/c1cc([N+](=O)[O-])ccc1O | -2.94% (inactive) | –
3 | CN1CCCC(OC(=O)c2ccc(C(C)(C)C)cc2)C1 (configuration not stated) | -4.27% (inactive) | –
4 | CCOC(=O)C1C(=O)CC(C)(O)C(C(=O)OCC)C1c1cccc(OC)c1 (configuration not stated) | -3.38% (inactive) | –
5 | CCNCc1cc(OCC)c(OCC(=O)NCCc2ccccc2)cc1Cl | -2.77% (inactive) | –
6 | CCCn1c(N)c(C(=O)CSc2nc3ncc(Cl)cc3[nH]2)c(=O)[nH]c1=O | -2.94% (inactive) | –
7 | Cc1ccc(S(=O)(=O)N2[C@@H](c3ccc(Cl)cc3)C(C(=O)O)=CC[C@H]2c2cccc(Cl)c2)cc1 | 22.7% (inactive) | –
8 | Cc1ccc([C@H]2C(C(=O)O)=CC[C@@H](c3cccc(Cl)c3)N2S(=O)(=O)c2ccc(C)cc2)cc1 | 16.6% (inactive) | 2.77
9 | Cc1ccc(S(=O)(=O)N2[C@@H](c3ccc(Cl)cc3)C(C(=O)O)=CC[C@H]2c2ccc(C(C)C)cc2)cc1 | 25.9% (inactive) | –
10 | Cc1ccc(S(=O)(=O)N2[C@@H](c3ccccc3)C(C(=O)O)=CC[C@H]2c2cccc(Cl)c2)cc1 | -2.4% (inactive) | –
11 | COc1ccc([C@@H]2CC=C(C(=O)O)[C@H](c3cccc(Cl)c3)N2S(=O)(=O)c2ccc(Cl)cc2)cc1 | 16% (inactive) | –
12 | Cc1ccc(S(=O)(=O)N2[C@@H](c3ccccc3)C(C(=O)O)=CC[C@H]2c2ccc(C(C)C)cc2)cc1 | 21.6% (inactive) | –
13 | Cc1ccc(S(=O)(=O)N2[C@@H](c3cccc(Cl)c3)C(C(=O)O)=CC[C@H]2c2cccc(C)c2)cc1 | 20.8% (inactive) | –
14 | Cc1ccc(S(=O)(=O)N2[C@@H](c3cccc(Cl)c3)C(C(=O)O)=CC[C@H]2c2ccc(Cl)cc2)cc1 | 20.7% (inactive) | –
15 | O=C(NCCCN1CCCC1=O)c1cccc(N2CCCC2=O)c1 | -1.47% (inactive) | –
16 | CN(C)S(=O)(=O)c1ccc(C(=O)OCC(=O)c2ccc(OC(F)F)cc2OC(F)F)cc1 | 2.08% (inactive) | –
17 | CCCN1CCN(C(=O)c2ccc(CS(=O)c3ccc(F)cc3)o2)CC1 (configuration not stated) | -6.18% (inactive) | –
18 | O=S(=O)(NCc1cccc(C(F)(F)F)c1)NCc1ccccc1F | -7.25% (inactive) | –
19 | CCn1c(SCc2nc3ccccc3c(=O)[nH]2)nnc1-c1ccncc1 | 3.13% (inactive) | -0.31
20 | CCCCn1c(N)c(N(CCOC)C(=O)CCc2ccc(OC)cc2)c(=O)[nH]c1=O | -2.18% (inactive) | –
21 | Cc1ccc(Cc2nc(-c3ccncc3)no2)cc1 | -1.78% (inactive) | –
22 | CCN(CC)Cc1cc(C(C)=O)ccc1O | -1.36% (inactive) | –
23 | CN(C)Cc1cc(O)c(CN(C)C)cc1O | 24.7% (inactive) | –
24 | Nc1nc(N)c(N=Nc2ccc(C(=O)O)cc2)c(N)n1 | 0.65% (inactive) | –
25 | COc1ccc(N=Nc2ccc(N)nc2N)cc1 | 1.3% (inactive) | –
26 | COc1cc2cc(CCCOC(=O)c3ccc(Br)cc3)oc(=O)c2cc1OC | 8.18% (inactive) | –
27 | COc1cc(C(CC(=O)Nc2ccc(C)cn2)N2Cc3ccccc3C2=O)cc(OC)c1OC (configuration not stated) | -5.88% (inactive) | –
28 | Cc1ccc(C(=O)C(C)OC(=O)C2CCN(c3ccc(C(F)(F)F)cn3)CC2)cc1 (configuration not stated) | -0.72% (inactive) | –

Row | Structure (SMILES) | inhibition | inhibition [1] [%]
29 | CNC(=O)C1CC(=O)N(CCc2ccc(C)cc2)C1 (configuration not stated) | -3.31% (inactive) | –
30 | Cc1noc(C(=O)Nc2ccccc2C(F)(F)F)c1Cl | -9.68% (inactive) | –
31 | CC(=O)NN1C(=O)/C(=C\c2ccc(C)cc2)SC1=S | -6.43% (inactive) | –
32 | COc1ccc(/C=C2/SC(=S)N(n3c(C)ccc3C)C2=O)cc1 | -3.19% (inactive) | –
33 | O=C(O)c1ccc(/C=C2\SC(=S)N(NC(=O)c3ccccc3)C2=O)cc1 | 8.49% (inactive) | –
34 | O=C(Cc1ccccc1)NN1C(=O)/C(=C/c2ccc(C(=O)O)cc2)SC1=S | 27% (inactive) | –
35 | O=C1/C(=C/c2ccc(O)c(O)c2)SC(=S)N1Nc1ccccc1 | -21.8% (inactive) | –
36 | COc1ccc(/C=C2/SC(=S)N(NS(=O)(=O)c3ccccc3)C2=O)cc1 | 21.2% (inactive) | –
37 | Cc1ccc(S(=O)(=O)NN2C(=O)/C(=C\c3ccc(Cl)cc3)SC2=S)cc1 | -1.66% (inactive) | –
38 | CCN1CCCC(NC(=O)c2cc([N+](=O)[O-])ccc2OC)C1 (configuration not stated) | -5.8% (inactive) | –
39 | O=C(CSc1ccccc1)N1CCCC(N2CCN(c3ccc(F)cc3)CC2)C1 (configuration not stated) | 1.77% (inactive) | –
40 | Nn1c(Cc2ccccc2F)nnc1SCC(=O)Nc1cccc(S(=O)(=O)NC2=NCCCCC2)c1 | -0.76% (inactive) | –
41 | COc1ccc(CNS(=O)(=O)NCc2ccc(C)cc2)cc1OC | -10.9% (inactive) | –
42 | COCCNC(=O)C1CC2Cn3c(nc4cc5ccccc5cc43)C2N1C (configuration not stated) | -1.6% (inactive) | –
43 | C=C(C)C(=O)NNc1ccccc1 | 0% (inactive) | –
44 | O=C(Cc1ccc(Cl)cc1)N/N=C/c1ccncc1 | -1.47% (inactive) | –
45 | Cc1noc(C)c1COc1ccc(C(=O)OCC(=O)Nc2cccc(S(=O)(=O)N3CCOCC3)c2)cc1 | 0.96% (inactive) | –
46 | O=C(O)c1ccccc1/C=N/NC(=O)C1CCCC1 | -8.46% (inactive) | –
47 | CCOc1ccc(/C=N/NS(=O)(=O)c2ccc(C)cc2)cc1OC | -1.16% (inactive) | –
48 | CCOc1ccc(/C=C2\SC(=S)N(Nc3ccccc3)C2=O)cc1OC | 8.01% (inactive) | –
49 | COc1cc(/C=C2/SC(=S)NC2=O)ccc1OS(=O)(=O)c1ccc(C)cc1 | 9.96% (inactive) | –
50 | COc1ccc(/C=C2/SC(=O)N(NS(=O)(=O)c3ccccc3)C2=S)cc1OC | 15.7% (inactive) | –
51 | COc1ccc(OC)c(/C=C2\SC(=S)N(NS(=O)(=O)c3ccc(C)cc3)C2=O)c1 | 40.5% (inactive) | –
52 | COc1cc(/C=C2\SC(=S)N(CC(=O)O)C2=O)ccc1OS(=O)(=O)c1ccc(C)cc1 | 22.7% (inactive) | –
53 | O=C1[C@H]2[C@@H](c3ccccc3)N[C@]3(CCCN(Cc4ccc(Cl)cc4)C3=O)[C@H]2C(=O)N1Cc1ccccc1 | -4.41% (inactive) | –
54 | CC(=O)C1N=NCC1c1ccccc1 (configuration not stated) | 0.78% (inactive) | –
55 | O=C(CSc1ccc(-c2ccc(F)cc2)nn1)NC1CCCCC1 | -4.13% (inactive) | –
